In the supplement of paper PMC6555819:

Legend:
Assay in all cases: PBM binding z-score (relative to random genomic background probes); higher = stronger binding; sequences stand for … in GC…GCGATTGACAGCGTAGAATGAAGG
[1] = system: RARb homodimer (NR concentration 270 nM)
Method in brief: (§1)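 Random background probes are the reference for binding z-scores. These scores derive from regression-normalized fluorescence on custom Agilent 4×180K protein-binding microarrays incubated 1 h with ligand-free nuclear receptor dimers. Binding was detected with antibodies against each partner (one per run).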

[2] = system: RARg:RXRa (NR concentration 270 nM, RXRa partner concentration 90 nM)
Method in brief: as §1

[3] = system: RARg homodimer (NR concentration 270 nM)
Method in brief: as §1

[4] = system: RXRa DBDmut IVT, anti-RXR (DBD mutation: RXRa K156A/R161A, NR concentration 90 nM)
Method in brief: as §1

[5] = system: RXRa homodimer (NR concentration 180 nM)
Method in brief: as §1

[6] = system: THRa:RXRa (NR concentration 90 nM, RXRa partner concentration 90 nM)
Method in brief: as §1

[7] = system: THRa homodimer (NR concentration 90 nM)
Method in brief: as §1

[8] = system: VDR homodimer (NR concentration 270 nM)
Method in brief: as §1

Row | Sequence | PBM binding z-score [1] | PBM binding z-score [2] | PBM binding z-score [3] | PBM binding z-score [4] | PBM binding z-score [5] | PBM binding z-score [6] | PBM binding z-score [7] | PBM binding z-score [8]
1 | TATACAGGGTCAAAGGCCAGTGTACGAATGTCGA | 3.45 | 5.7 | 5.08 | 2.97 | 7.04 | 3.57 | 0.905 | 2.75
2 | AGAATGAGGTTATTATGATCAGGGAATTGCGGTC | 0.795 | 1.07 | 0.882 | 2.21 | 1.7 | 2.21 | 1.08 | 1.41
3 | CGAACGAGGGCATGAGTTGTTAGCAAATGCCGAT | 0.54 | 0.951 | 1.44 | 2.23 | 0.556 | 1.08 | -0.284 | 1.12
4 | AGAATCAGGTTATACGTAGATCAGGGAAGAAAGT | 0.65 | 0.789 | 0.919 | 0.474 | 0.757 | 1.17 | 0.768 | 0.381
5 | CGTCCAAGGTCAGGGAGGTCAGTGAATGCCGAGT | 5.45 | 6.54 | 7.67 | 2.48 | 6.37 | 4.58 | 3.43 | 5.37
6 | CCTAGTTGGTCATGAGGTCACACACCGGATATGA | 4.66 | 5.3 | 4.46 | 2 | 5.17 | 4.72 | 5.35 | 4.1
7 | GCTTGTAGATCGAGGTTAAGAAAGACTAAGCTAA | 0.303 | 0.377 | 0.00467 | 0.166 | 1.04 | 1.38 | -0.253 | -0.273
8 | ATCTCTAGGTAAAGATAGTTAAGTGAATGCAAAT | -0.639 | 0.108 | 0.448 | -0.348 | -0.199 | 0.104 | -0.211 | -0.177
9 | ATCGAAAGGTCGAGGCGAGTATAGAGAAAGGGAA | 1.95 | 3.9 | 3.91 | 0.625 | 4.19 | 1.83 | -0.512 | 0.276
10 | CAAACTAGGTCCAGAGGTCAAAGTCCGCTTCCCG | 4.66 | 5.31 | 4.62 | 2.53 | 6.34 | 3.75 | 1.72 | 4.18
11 | CAAACTAGGTCAAAGGACAAAGTCGAGCCAACCA | 3.11 | 4.32 | 4.77 | 1.7 | 3.31 | 2.92 | 0.809 | 0.753
12 | TCATATAGGTAAAAGGTGGAAGTCGGTGTGGTAA | 0.589 | 0.466 | -0.0176 | 1.55 | 1.54 | 0.305 | 0.294 | 0.281
13 | ATCGAAAGGTCGGGAGGTGAGTATACAGAAAGGC | 2.92 | 3.82 | 3.34 | 0.594 | 3.58 | 2.21 | 0.967 | 0.718
14 | CCAGACAGGTGAAAGGGAACTCAGTCTGGTACGC | 0.101 | 0.15 | 0.299 | -0.242 | 0.59 | 0.0918 | -0.374 | 0.0555
15 | GCGACTGGGGCATCAGCAGGTTCCCATAACTTAA | 0.194 | -0.00118 | -0.0802 | -0.281 | -0.0306 | -0.0535 | -0.272 | -0.434
16 | CGTCCAAGGTCAATGCTCGGTCAGTGAAAGCATT | 4.62 | 6.85 | 6.5 | 3.69 | 5.11 | 3.71 | 2.09 | 2.86
17 | GCTTGTAGATCAAGGTTACGAAAGACTAAGCTAA | 0.837 | 0.713 | 0.558 | 0.173 | 1.09 | 1.81 | 0.263 | -0.274
18 | ATCGAAAGATCGAGGTGAGTATAGAGAAAGGGAA | -0.0948 | 0.227 | 0.358 | -0.896 | 0.294 | 0.955 | 0.245 | -0.151
19 | AGAATGAGGTGACCAAAGATCAGGGAAACGCTTG | 0.672 | 1.06 | 1.01 | -0.266 | 1.51 | 2.53 | 0.878 | -0.347
20 | ACTATTCGTTGAGACGAGGGCAACCGATAGGTTG | 1.26 | 0.489 | 0.81 | 0.393 | 0.523 | 1.33 | 0.648 | 0.643
21 | CCGACTAGGGCATAAGGTTACCATAAGCCAGCCC | 1.76 | 2.19 | 1.34 | -0.152 | 1.35 | 2.17 | 1.08 | -0.17
22 | ACAGACAGGTGATGAAGGTAACTCGGGCTATCAT | 0.556 | 0.166 | 0.396 | -0.159 | 0.351 | 0.765 | 0.0589 | -0.217
23 | AGTCAAAGTTCATCTAGGTACCGTAAGATATGCT | 3.72 | 5.39 | 5.76 | 4.67 | 4.36 | 3.05 | -0.565 | 5.46
24 | CAAACTAGGTCAAAGGTCTAAGTCGAGCCAACCA | 2.9 | 4.76 | 4.45 | 1.96 | 4.93 | 3 | 0.688 | 1.09
25 | CGAACTAGGTCAGAACAGGACAATGAAGGATGAT | 2.03 | 2.55 | 3.32 | 0.605 | 1.37 | 3.62 | 0.458 | 0.155
26 | AGTCAAAGTTCATCTACGTAACGTAAGATATGCT | 3.64 | 5.4 | 6 | 4.59 | 4.55 | 1.88 | -0.445 | 4.34
27 | GCTGCTAGGTCAACTGATCGTCAGCTAAAGCTCG | 3.16 | 4.5 | 5.79 | 1.38 | 2.8 | 2.73 | 0.546 | -0.532
28 | TCTTGTAGATCAACTGGAGGTTAAGAAAGATCGA | 0.645 | 1.23 | 0.313 | 0.336 | 0.971 | 1.1 | -0.207 | -0.0194
29 | ATCGAAAGGTCGAGGTGAGTACAGAGAAAGGGAA | 2.93 | 4.39 | 4.17 | 0.83 | 3.89 | 3.1 | 0.817 | 1.13
